Among all 15,000 compounds or so, about 60 (0.4%) were called active. Cut-off read from the data, not from the text of the source: active = activation above about 2.2%; inactive = the rest. The entries come from a sample that favours actives as a whole.
Assay: activates NOTCH signaling in reporter cells (AID 434982)
Conditions: NOTCH signaling luciferase reporter cells, luminescence; at 2.5 µM; active compounds read high

activation, inactive:
FC(F)(F)c1cc(-c2ccc(Br)cc2)n[nH]1 0.22%
O=C(O)C#Cc1cccc2ccccc12 -0.45%
CN(NS(=O)(=O)c1ccc(C(F)(F)F)cc1)c1cnn(C)c(=O)c1Cl -0.2%
CN(C)c1ccc(/C=C(\C#N)S(C)(=O)=O)c(Cl)c1 -0.47%
O=C(O)C1CC2CC1CCC2O (stereo not given) -0.37%
N/C(=N\OCc1noc(-c2ccsc2)n1)c1ccc(C(F)(F)F)cc1 -0.33%
Cn1c(SCC(=O)c2ccc(Cl)cc2)nnc1-c1cnccc1C(F)(F)F -0.25%
COc1ccc(CCNC(=O)c2ccccc2-c2ccccc2C(=O)O)cc1OC -0.75%
CC(C)c1ccc(NNS(=O)(=O)c2ccc(Cl)c(Cl)c2)cc1 -0.45%
CC(C)(C)c1csc(Sc2ccc([N+](=O)[O-])cc2[N+](=O)[O-])n1 -0.69%
c1ccc(C2=NCCN=C2c2ccccc2)cc1 0.16%
Cc1cc(C)nc(NC(=S)c2ccc(NC(=O)/C=C/C(=O)O)cc2)n1 -0.56%
O=C(CSc1nnc(-c2ccncc2)o1)N1CCc2ccccc21 -0.94%
COC(=O)c1cc(OC)c(OC)cc1NC(=O)CSc1ccc(Cl)cc1 -0.78%
O=C(Nc1ccccc1)N1CCN(c2ncnc3sccc23)CC1 -0.57%
COc1ccc(OC(=O)/C=C/c2sc3ccccc3c2C)cc1 -0.25%
O=C(Cn1nnc(N2CCOCC2)n1)N/N=C/c1ccc(-c2cccc([N+](=O)[O-])c2)o1 -0.66%
CCCC1NC(=O)NC(C)=C1C(=O)OCC (stereo not given) -0.61%
Cc1ccc(SCC(=O)Nc2ccc(F)cc2F)cc1 0.31%
CCOC(=O)CC(=O)CSc1nnc(N)s1 0%
NNC(=O)c1cc(OCC(F)(F)F)nc(OCC(F)(F)F)c1 -0.48%
Cc1ccc(/C=c2\sc3nc4ccccc4n3c2=O)o1 -0.36%
N#Cc1ccc(Oc2ccc(Cl)cc2)c([N+](=O)[O-])c1 -0.29%
Cn1cnc([N+](=O)[O-])c1N1CCN(C(c2ccccc2)c2ccccc2)CC1 -0.25%
CCOc1c(N2CCCCC2)c(=O)c1=O -0.13%
CCOC(=O)COc1cccc2c(C)cc(=O)oc12 -0.24%
O=S(=O)(Oc1ccc(Cl)c(Cl)c1)c1c(Cl)sc(Cl)c1Br -0.59%
CC(=O)Nc1ccc(S(=O)(=O)NNc2c(Cl)cncc2Cl)cc1Cl -0.55%
N#Cc1ccc(-c2csc(COc3ccccc3Cl)n2)cc1 0.49%
O=C(Cc1cccc2ccccc12)NNC(=O)Nc1ccc(Cl)cc1 -0.03%
NC(=O)C1CCN(CC(O)COc2ccc(Cl)c(Cl)c2)CC1 (stereo not given) -0.63%
Cc1ccc(NC(C(=O)O)c2ccccc2)cc1 (stereo not given) -0.61%
CCOC(=O)C(=CNNc1ccc(C(=O)O)cc1[N+](=O)[O-])C(=O)OCC -0.57%
O=c1[nH]cc(Br)c(=O)[nH]1 -0.83%
CCOC(=O)C(=CNc1ccc2n[nH]nc2c1)C(=O)OCC -0.78%
N#Cc1cc([N+](=O)[O-])c(N2CCCC2)cc1N1CCCC1 -0.6%
CSC(=CC(=O)c1cccs1)SC -0.45%
Cc1ccc(S(=O)(=O)NNC(=O)CCc2nc(-c3ccc(Cl)cc3)no2)cc1 0.6%
Cn1c(S(=O)(=O)O)nc2ccccc21 -0.35%
CCCCc1c(O)cc(-c2ccccc2)n(Cc2ccccc2)c1=O -0.19%
CN(n1cnc2ccccc2c1=O)S(=O)(=O)c1cc(Cl)sc1Cl -0.39%
CCOC(=O)c1cc(CC)sc1NC(=O)c1cccnc1Oc1ccccc1 0.22%
Cc1[nH]c2c(F)cc(F)cc2c(=O)c1I -0.36%
CC1=NOC(=O)/C1=C\c1ccccc1 -0.92%
O=C(Nc1ccc(Cl)cc1)c1csc(COc2ccc3nonc3c2)n1 -0.05%
Cc1nc(-c2ccccn2)n2nnnc2c1Cl -0.27%
O=C(Nc1cccnc1Oc1ncnc2cc(Cl)ccc12)c1ccc(F)cc1 -5.46%
COC(=O)c1noc(C)c1-c1ccnn1C(=O)c1ccc(Cl)cc1 0.11%
O=S(=O)(c1ccc(Cl)cc1)n1nccc1/C=C/c1cccs1 0.05%
O=C(O)c1ccccc1N/C=C/[N+](=O)[O-] -0.62%
CCOC(=O)Cc1cnc(NN=C2C3CC4CC(C3)CC2C4)s1 -0.83%
N/C(=N\OC(=O)CCn1cccc(C(F)(F)F)c1=O)c1ccc(OC(F)(F)F)cc1 -0.58%
CCOC(=O)/C=C(/Nc1ccccc1SC)c1ccccc1 -0.36%
CS(=O)(=O)/N=C(\N)c1ccncc1 -1.1%
CCCCCCCN=C(C)c1ccccc1O -0.3%
O=C(c1ccc(C#Cc2ccccc2)o1)N1CCCCC1 -0.2%
CCOC(=O)C(O)(NC(=O)Nc1ccccc1)C(F)(F)F (stereo not given) -0.73%
Cc1noc(C)c1C(=O)c1c(C)[nH]n(-c2ccccc2)c1=O 0.14%
O=S(=O)(Oc1ncccc1C(F)(F)F)c1cccc(F)c1 -0.36%
COCCCN/C(SCc1c(F)cccc1Cl)=C(\C#N)C(N)=O 0.49%
CCN=C(NCC)Nc1ccc(Cl)cc1 -0.99%
O=C(Sc1ccccc1)c1ccc(C(F)(F)F)cc1 -0.46%

activation, active:
CC(=O)Nc1ccc(F)cc1F 3.83%
COC(=O)c1ccc(S(=O)(=O)NNC(=O)c2cn3cc(C(F)(F)F)cc(Cl)c3n2)n1C 3.18%
Cc1cc(/C(N)=N/OC(=O)c2cccs2)c(-c2ccccc2)o1 2.72%
